Assay outcomes deposited in PubChem BioAssay by National Center for Advancing Translational Sciences (NCATS).
Sampled rows, rich in hits. Any-hit rate of the full collection: about 14%.
Pf growth 48h – inhibits P. falciparum growth in the first generation, 48 h; Potency, µM (highest dose often 28.7 µM), for inactives: at the highest dose activity change, negative = inhibition, actives largely listed as inhibitors; 310,000 tested, 5.9% active; P. falciparum luciferase growth in erythrocytes, 48 h; note: potency is the fitted concentration of half-maximal effect
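Luminescence readout; reporter = integrated firefly luciferase in P. falciparum. RBC culture at 2% hematocrit, 0.1% parasitemia final, 37 C/5% CO2; decreased signal taken as growth inhibition.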
HCMV inh – human cytomegalovirus inhibition | HFF cells, HCMV-luciferase reporter, 72 h; active compounds read low | AID 1259415 | 410,000 tested, 4.5% active | activity change, negative = inhibition, % at 57.5 µM; in the data active = activity change below about -60%; inconclusive = no clear call, values can overlap the other calls; inactive = above about -39%
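Steps: HFFs plated, 16 h 37C; compounds added; HCMV-luciferase added to MOI 1 PFU/cell; 72 h 37C; OneGlo reagent, 5 min room temperature; luminescence read, normalized to controls.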
Pf growth 96h – P. falciparum growth inhibition at 96 hour, primary screen for plastid delayed-death inhibitors; Potency, µM (doses to about 28.7 µM), without a hit: top-dose activity change, negative = inhibition, most hits filed as inhibitors; 320,000 tested, 6.9% active; P. falciparum luciferase reporter growth, 96 h; note: potency is the fitted concentration of half-maximal effect
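Delayed-death screen, second-generation endpoint: infected erythrocytes, 2% hematocrit, 0.05% parasitemia final; 96 hours at 37 C, 5% CO2; luciferase detection reagent; luminescence decrease equals reduced growth.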
FBPA Giardia inh – inhibitors of Giardia lamblia fructose-1,6-bisphosphate aldolase. A8B2U2. purified Giardia FBPA. Potency, µM (series often up to 59.6 µM), for the others: at the top dose activity, negative = inhibition, most hits filed as inhibitors. 290,000 tested, 0.71% active; note: potency is the fitted concentration of half-maximal effect; nearly all actives have a fitted effect of over 55% in size
Target sequence (A8B2U2 whole entry, looked up): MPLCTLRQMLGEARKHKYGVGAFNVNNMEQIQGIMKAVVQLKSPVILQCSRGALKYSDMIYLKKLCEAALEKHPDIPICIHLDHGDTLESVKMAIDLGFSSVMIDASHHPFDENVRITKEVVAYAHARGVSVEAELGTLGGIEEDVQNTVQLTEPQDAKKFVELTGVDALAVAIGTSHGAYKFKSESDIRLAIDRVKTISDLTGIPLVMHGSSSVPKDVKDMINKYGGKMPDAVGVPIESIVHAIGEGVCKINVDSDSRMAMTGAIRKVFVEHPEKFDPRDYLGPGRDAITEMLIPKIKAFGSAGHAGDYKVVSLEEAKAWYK
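40 nM FBPA preincubated 10 min at RT with compound (up to 57.5 uM final), then substrate plus GAPDH/TPI/NAD/arsenate coupling and diaphorase/resazurin added. Fluorescence read after 20 min at RT, 525/598 nm.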
Sm TGR inh – blocks Schistosoma mansoni thioredoxin glutathione reductase; Potency, µM (titrated, usually from 114 µM), for the others: at the top dose activity change, negative = inhibition, most hits filed as inhibitors; Q962Y6; purified TGR, DTNB reduction, TNB absorbance 405 nm; 360,000 tested, 3% active; note: potency is the fitted concentration of half-maximal effect; nearly all actives have a fitted effect of over 60% in size
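TGR 20 nM + NADPH 100 uM (dispensed conc.), cpd preinc 15 min RT; start with NADPH (500 uM addition) then DTNB (15 mM addition). Kinetic TNB absorbance, 405 nm filter. Four-parameter Hill fit across titration.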
The depositor's hits bear a star; ? = inconclusive; . = not tested or not shown; ! = not active in a repeat; [ ] = remark or other dose. Unless noted, calls come from the whole dose curve; as a rule, active = well fitted curve in the direction sought with a large enough effect; inconclusive = small, poorly fitted or top-dose-only effect, or another doubt; inactive = no such curve, though single readings can be large; an effect the other way counts as inactive or inconclusive. % is set by controls: 0 for no effect and ±100 for the full control effect.

SMILES	Pf growth 48h	HCMV inh	Pf growth 96h	FBPA Giardia inh	Sm TGR inh
Cc1ccc(S(=O)(=O)N2CCc3ccccc3CC2)cc1	.	-78*	.	.	.
CCOC(=O)CC(NC(=O)c1cc2cccc(OC)c2oc1=O)c1ccc(OC)cc1 (centres undefined)	12%	?	15%	6%	0%
Nc1nc(=O)n(C2CC(O)C(CO)O2)cc1F (centres undefined)	.	-97*	.	.	.
Cc1ccccc1N=C1c2ccccc2C(=O)C1[N+](=O)[O-] (centres undefined)	5%	68	25%	2%	0%
CC(=O)N1CCN(c2ccc([N+](=O)[O-])c(-n3nc(C)cc3C)c2)CC1	-20%	-22	18%	2%	-13%
C/C=C/C1=Cc2ccccc2C(CC(=O)OC)N1C(=O)OC (centres undefined)	.	.	.	3%[12.9 µM]	.
COc1ccc(Oc2ncc3ncc(=O)n(Cc4ccc(F)cc4)c3n2)cc1	.	.	.	-13%	.
CCOC(=O)c1c(C)sc2c1N(C(=O)CCl)c1cc(Cl)ccc1S2	?	-96*	15µM*	19%	2.5µM*
O=C(Nc1cccc(-n2cnnn2)c1)c1ccc(OC(F)(F)F)cc1	0%	-7	-4%	-8%	-3%
O=Cc1ccccc1OCCN1CCCC1=O	6%	-63*	-13%	-2%	1%
O=C(C1CCCN(S(=O)(=O)c2ccc(Cl)cc2)C1)N(Cc1cccs1)C1CC1 (centres undefined)	13µM*	-35	1%	1%	0%
C=CCn1c(C(C)NC(=O)CCC)nc2ccccc21 (centres undefined)	-3%	-62*	120%	4%	0%
Cc1cc(=O)nc2c3ccccc3n(C(C)C(=O)NCCN3CCOCC3)n12 (centres undefined)	8%	15	?	.	-9%
C=CCn1c(O)c(C=Nc2c(C)n(C)n(-c3ccccc3)c2=O)c(=O)[nH]c1=O	12%	34	25%	2%	-10%
Cc1cccc2c(C(=O)Nn3cnnc3)cc(-c3ccccc3Cl)nc12	-6%	36	?	4%	-3%
Cc1ccc(C(=O)CN2CCC(NC(=O)C3CCCCC3)CC2)cc1	?	-2	5%	3%	-29%
Cc1oc(-c2ccc(Cl)cc2)nc1CN1CCCC(C(=O)NC2CC2)C1 (centres undefined)	0%	18	?	-1%	-28%
CCN(Cc1nc2ccccc2c(=O)[nH]1)C(=O)c1cccc(S(=O)(=O)N2CCc3ccccc32)c1	10µM*	-21	?	.	-9%
CCN(CC)CCNC(=O)NC(=O)c1ccc(Cl)cc1	16%	-3	16%	4%	-2%
C#Cc1ccc(C(=O)Nc2ccc(N3CCC(C)CC3)c(C(N)=O)c2)cc1	1.9µM*	?	?	4%	6%
CCC(=O)Nc1c(-c2ccc(C)cc2)nc2ccc(C)cn12	?	43	12µM*	-6%	6%
CN(C)CCCNS(=O)(=O)c1ccc(N2CCC(c3ccc(Cl)cc3)=N2)cc1	9.3µM*	-102*	.	9%	?
COc1ccc(C2(C)NC(=O)N(CC(=O)NC3CC3)C2=O)cc1 (centres undefined)	.	-18	.	.	.
CCc1nc2ccccc2n1CC(=O)Nc1cc(C)on1	54%	27	4.7µM*	2%	1%
C=CCNCCCCOc1c(Cl)cc(C)cc1Br	9.3µM*	-9	-60%	-25%	-23%
SMILES	Pf growth 48h	HCMV inh	Pf growth 96h	FBPA Giardia inh	Sm TGR inh
CCCC/C=C/C(NC(=O)c1ccc(C(F)(F)F)cc1)c1ccccc1 (centres undefined)	.	.	.	-2%	.
Cc1ccc(C(=O)NC(=S)Nc2cccc3nsnc23)cc1	?	22	-17%	?	?
CCCCCCc1ccc(C(=O)CCN(C)C)cc1	.	.	.	-1%	.
CS(=O)(=O)c1ccc(NC(=O)c2cccc(S(=O)(=O)N3CCN(Cc4ccccc4)CC3)c2)cc1	?	?	9.3µM*	.	7%
CN(Cc1ccccc1)C(=O)CSc1nnc(-c2ccco2)n1-c1ccccc1	?	9	108%	0%	32µM*
Cc1cccc(CC2CC(=O)N(c3ncccn3)C2=O)c1 (centres undefined)	16%	-6	2%	0%	-2%
CC(=O)NC(c1cccs1)c1cc(F)c2cccnc2c1O (centres undefined)	2.9µM*	-100*	4.7µM*	.	50µM*!
COc1ccc(-c2ccc(C(=O)NCc3ccc(N(C)C)cc3)c3occc23)c(C)c1	.	16	.	.	.
COc1ccc(/C=N/NC(=O)c2ccccc2O)cc1Cn1cc(Cl)cn1	47%	-12	0%	4%	14%
COCCCNC(=O)CC1C[C@H](C(=O)N(C(C)C)C(C)C)[C@@]2(C)c3[nH]c4ccccc4c3CCN2C1=O (some centres undefined)	.	32	.	.	.
O=C(N/N=C/c1ccco1)c1cccc(N2CCCC2=O)c1	85%	59	62%	-5%	-20%
CCOc1cc(C(c2c(O)nc(SC)[nH]c2=O)c2c(O)nc(SC)[nH]c2=O)ccc1O	.	20	.	.	.
O=C(Cc1ccc(S(=O)(=O)N2CCOCC2)s1)Nc1cc(C(F)(F)F)ccc1N1CCCC1	12µM*	27	?	.	0%
Cc1ccccc1OCCn1cc(/C(N)=N/O)c2ccccc21	.	-14	9.3µM*	-5%	-5%
Cc1c(Cl)cccc1NC(=O)CSc1nncn1-c1cccnc1	0%	-21	?	1%	4%
COc1ccnc(N2CCN(c3ccc(Cl)cc3)CC2)c1C#N	24%	-68*	103%	-1%[12.9 µM]	12%
O=C1c2cccc3c(O)ccc(c23)C(=O)N1c1ccc(Cl)cc1	.	-72*	14%	?	25µM*
COc1cccc(Nc2nc(-c3sc(NC(=O)CC(C)C)nc3C)cs2)c1	?	24	13µM*	2%	-2%
CCN(c1ccccc1)S(=O)(=O)c1ccc(Cl)c(NC(=O)CSc2ncn[nH]2)c1	-22%	-101*	-23%	10%	7%
O=C(NCc1ccc2c(c1)OCO2)C1CCN(S(=O)(=O)c2ccc(F)cc2)CC1	6%	-26	?	.	0%
c1ccc(CN2CCC(Nc3nc(-c4cccs4)nc4ccccc34)CC2)cc1	5.2µM*	?	5.2µM*	-9%	9%
O=[N+]([O-])c1c(Nc2cccc(O)c2)cc(Cl)c2nonc12	2%	-102*	87%	0%	0.35µM*
Clc1cccc(CSc2nnc(-c3cccnc3)n2Cc2ccco2)c1	?	-24	18%	-19%	?
